Molecules are shown by their SMILES. The whole screen tested about 30,000 compounds, of which about 110 (0.37%) were called active. Many of the other results were omitted from the sample, so actives are more common in it than they were. Values without a mark were called inactive.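 Rule for the calls: active = delta delta Cp rounded down to an integer at or above 3, about 3 SD of DMSO wells; inactive = the rest.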

This assay is described as follows: inhibitors of YB-1 gene expression, primary screen, cell-based, fluorescence (AID 434959).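 Note: higher means less YB-1 transcript or more CDIP transcript relative to DMSO.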 The following applies: U2OS, qRT-PCR YB-1 vs CDIP delta delta Cp, 16 h; hits give high values; zero = DMSO, each unit about twofold. On the technique in general: Quantitative PCR measures a nucleic acid by following its amplification.
In the case of `COC(=O)CCCCCCC(=O)N/N=C/c1ccc(O)c(O)c1O`, the delta Cp (YB-1 minus CDIP) was -0.105.
Next, `[N-]=[N+]=Nc1ccccc1C[C@@]1(C(=O)NCc2ccccc2)N=C(c2ccc(OCCCO)cc2)O[C@@H]1c1ccccc1`: -0.629; `C[C@H]1CN([C@@H](C)CO)C(=O)Cc2cc(NC(=O)Cc3ccccc3)ccc2O[C@H]1CN(C)S(=O)(=O)c1ccc(Cl)cc1`: -0.43.
Next, `Cc1ccc(S(=O)(=O)Nc2cccc3c2O[C@@H](CN(C)S(=O)(=O)c2c(C)noc2C)[C@@H](C)CN([C@H](C)CO)C3=O)cc1`: -0.382; `C[C@@H]1CCCCO[C@H](CN(C)Cc2ccccc2)[C@@H](C)CN([C@H](C)CO)C(=O)c2cc(NS(C)(=O)=O)ccc2O1`: -0.038.
For `COc1cc(/C=N\NC(=O)CCCCCCC(=O)NO)c(Br)cc1O` the value was -0.218; for `C[C@H]1CN([C@@H](C)CO)C(=O)Cc2cc(NC(=O)CCCN(C)C)ccc2O[C@@H]1CN(C)Cc1ccc(-c2ccccc2)cc1`, -1.08; for `O=C(N/N=C/c1cc(F)ccc1O)c1ccccc1O`, 0.293.
For the compound `C[C@H](CO)N1C[C@H](C)[C@H](CN(C)Cc2ccc(-c3ccccc3)cc2)Oc2ccc(NC(=O)Nc3ccc(F)cc3)cc2CC1=O`, the delta Cp (YB-1 minus CDIP) is -0.469.
For the compound `Cc1noc(C)c1S(=O)(=O)Nc1ccc2c(c1)C(=O)N([C@@H](C)CO)C[C@H](C)[C@H](CN(C)C(=O)Nc1ccc(C(F)(F)F)cc1)O2`, the delta Cp (YB-1 minus CDIP) was -0.372.
For `C[C@@H]1CN([C@H](C)CO)C(=O)CCCn2cc(nn2)CO[C@H]1CN(C)S(=O)(=O)c1ccc(Oc2ccccc2)nc1` the value was -0.176.
Next, `Cc1noc(C)c1NC(=O)Nc1ccc2c(c1)C(=O)N([C@H](C)CO)C[C@H](C)[C@H](CN(C)Cc1ccc(-c3ccccc3)cc1)O2`: 0.364; `O=C1O[C@@H](c2ccccc2)[C@@H](c2ccccc2)N2[C@@H](c3ccccc3OCCO)[C@]3(C(=O)Nc4ccc(C#CC5(O)CCCCCC5)cc43)[C@@H](C(=O)N3CCN(c4ncccn4)CC3)[C@H]12`: -0.244.
Next, `CC(=O)N1[C@@H](c2ccc(C)cc2)SC(C)(C)[C@@H]1C(=O)O`: -0.179.
With `C[C@H](CO)N1C[C@H](C)[C@@H](CN(C)S(=O)(=O)c2ccccc2)Oc2c(NS(=O)(=O)c3cn(C)cn3)cccc2C1=O`, the delta Cp (YB-1 minus CDIP) was 0.133.
Next, `COc1cccc(-c2cnc3c(c2)C(=O)N([C@H](C)CO)C[C@H](C)[C@H](CN(C)S(=O)(=O)c2cccc(F)c2)O3)c1`: -0.156.
Next, `C[C@@H]1CN([C@H](C)CO)C(=O)CCCn2nncc2CO[C@@H]1CN(C)C(=O)OCc1ccccc1`: 0.0587; `Cc1ccc(S(=O)(=O)Nc2cccc3c2O[C@@H](CN(C)S(=O)(=O)c2cccs2)[C@@H](C)CN([C@@H](C)CO)C3=O)cc1`: -0.365; `COc1ccc(CN(C)C[C@H]2Oc3ccc(NC(=O)Cn4cnnn4)cc3CC(=O)N([C@@H](C)CO)C[C@@H]2C)cc1`: -0.171.
For `COc1ccc(S(=O)(=O)N(C)C[C@H]2Oc3ccc(NC(=O)Nc4c(C)noc4C)cc3CC(=O)N([C@@H](C)CO)C[C@H]2C)cc1` the value was -0.281; for `C[C@@H]1CN([C@H](C)CO)C(=O)c2cc(N(C)C)ccc2O[C@@H]1CN(C)S(C)(=O)=O`, -0.194; for `C[C@@H]1CN([C@@H](C)CO)C(=O)Cc2cc(NC(=O)C3CCCCC3)ccc2O[C@@H]1CN(C)Cc1ccc(-c2ccccc2)cc1`, -0.443.
For `COc1ccc2c(c1)C(=O)CC(c1ccccc1)O2` (stereo unspecified), the delta Cp (YB-1 minus CDIP) is -0.382.
For `Cc1noc(C)c1NC(=O)Nc1ccc2c(c1)CC(=O)N([C@@H](C)CO)C[C@@H](C)[C@@H](CN(C)C(=O)NC(C)C)O2` the value was 0.0713.
Next, `Cc1ccc(-c2c[n+](=O)c3c(n2[O-])CCC3)cc1`: -0.134.
For `N#C/C(=C\c1ccc(O)c(O)c1)C(N)=O` the value was -0.313.
Turning to `C[C@H]1CN([C@@H](C)CO)C(=O)Cc2cc(NS(C)(=O)=O)ccc2O[C@@H]1CN(C)S(=O)(=O)c1ccc(Cl)cc1`, the delta Cp (YB-1 minus CDIP) was 0.259.
Next, `C[C@@H]1CN([C@H](C)CO)C(=O)c2cccc(NC(=O)C3CCCCC3)c2O[C@@H]1CN(C)C(=O)NC1CCCCC1`: 0.413.
For `COC(=O)CCCCCCC(=O)N/N=C/c1ccc(C(=O)O)cc1` the value was -0.219.
For `C[C@@H]1CN([C@H](C)CO)C(=O)Cc2cc(NS(=O)(=O)c3ccc(F)cc3)ccc2O[C@@H]1CN(C)S(=O)(=O)c1ccc(F)cc1` the value was -0.0534; for `C[C@H]1CN([C@@H](C)CO)C(=O)CCCn2cc(nn2)CO[C@H]1CN(C)S(=O)(=O)c1ccc2ccccc2c1`, 0.00166.
Consider `C[C@H](CO)N1C[C@H](C)[C@H](CN(C)CC2CCCCC2)Oc2ccc(NC(=O)CCN3CCOCC3)cc2CC1=O`, for which the delta Cp (YB-1 minus CDIP) was 0.315.
For `C[C@H](CO)N1C[C@H](C)[C@H](CN(C)CC2CC2)Oc2ccc(NS(=O)(=O)c3ccccc3)cc2CC1=O` the value was -0.128; for `CN1C(=O)C(Cc2ccccc2)(Cc2ccccc2)c2ccccc21`, -0.307; for `C[C@H](CO)N1C[C@H](C)[C@H](CN(C)S(=O)(=O)c2ccccc2C#N)OCc2cn(nn2)CCCC1=O`, -0.329.
For `NC(=S)c1cnn2c(C(F)(F)F)cc(C(F)(F)F)nc12` the value was 9.53 (active); for `O=C(O)CCCCCC(=O)N/N=C/c1ccncc1Br`, -0.0121.
Next, `Cc1ccc(S(=O)(=O)N(C)C[C@@H]2Oc3ccc(NC(=O)NC4CCCCC4)cc3C(=O)N([C@@H](C)CO)C[C@H]2C)cc1`: 0.362; `Cc1ccc(C(=O)c2coc3ccc(O)c(CN(C)C)c23)cc1`: 0.308.
Turning to `C[C@H](CO)N1C[C@H](C)[C@H](CN(C)CC2CCCCC2)Oc2ccc(NC(=O)CCCCCC(=O)Nc3ccccc3N)cc2CC1=O`, the delta Cp (YB-1 minus CDIP) is -0.217.
Next, `C[C@@H]1CN([C@@H](C)CO)C(=O)Cc2cc(NC(=O)C3CCCCC3)ccc2O[C@@H]1CN(C)CC1CCCCC1`: 0.332.
